PubChem BioAssay (NCATS)
Where “and” joins values, the source holds several entries; their conditions need not be identical. Identical values can stand only once. Inconclusive results are not listed. Values without a mark were called inactive. Calls of active or inactive are those of the source. Calls come from the whole dose curve; as a rule, active = well fitted curve in the direction sought with a large enough effect; inconclusive = small, poorly fitted or top-dose-only effect, or another doubt; inactive = no such curve, though single readings can be large; an effect the other way counts as inactive or inconclusive.

Experiments:
[1] = Viability qHTS for spleen associated tyrosine kinase inhibitor (SYKi) naive MV4-11 cells (AID 1963823); note: nearly all actives have a fitted effect of over 40% in size
In short: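 Compounds were dispensed acoustically onto plates, MV4-11 cells (SYKi-naive) added at 500 per well, and plates incubated 72 hr at 37 C. CellTiter-Glo was added and luminescence measured after 10 min.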

[2] = Viability qHTS for spleen associated tyrosine kinase inhibitor (SYKi) drug resistant MV4-11 cells (AID 1963824); note: nearly all actives have a fitted effect of over 35% in size
In short: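 SYK-inhibitor-resistant MV4-11 AML cells were seeded at 500 per well onto compound and cultured 72 hours (37 °C, 5% CO2). CellTiter-Glo was then added, and after 10 min at room temperature, luminescence gave viability.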

[3] = Quantitative highthroughput screen to assess conditional lethalithy of NOMO1 cells grown in RPMI1640 with dialyzed fetal bovine serum (RPMI+ds) (AID 1963877); note: nearly all actives have a fitted effect of over 30% in size;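 for Viability: series mostly up to about 46 µM; 100% = DMSO control wells and 0% = empty wells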
In short: (§1)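 Each medium arm—HPLM with 10% dialyzed FBS, or RPMI1640 with 5 mM glucose and 10% untreated or dialyzed FBS—was screened against an 11-point, 3-fold compound titration for 48 h at 37 °C, with CellTiter-Glo luminescence as endpoint.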

[4] = Quantitative highthroughput screen to assess conditional lethalithy of P12 Ichikawa cells grown in Human Plasma-Like Medium with dialyzed fetal bovine serum (HPLM+ds) (AID 1963879); conditions: Potency: viability; note: nearly all actives have a fitted effect of over 35% in size; for Viability: series mostly up to about 46 µM
In short: as §1

[5] = Quantitative highthroughput screen to assess conditional lethalithy of SEM cells grown in Human Plasma-Like Medium with dialyzed fetal bovine serum (HPLM+ds) (AID 1963882); note: nearly all actives have a fitted effect of over 35% in size; for Viability: series mostly up to about 46 µM
In short: as §1

[6] = Quantitative highthroughput screen to assess conditional lethalithy of SEM cells grown in RPMI1640 with dialyzed fetal bovine serum (RPMI+ds) (AID 1963884); note: nearly all actives have a fitted effect of over 35% in size;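 for Viability: series mostly up to about 46 µM; 100% = DMSO control wells and 0% = empty wells without cells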
In short: as §1

[7] = Cellular viability qHTS for adrenocortical cancer (ACC) cell line SW-13 (AID 1963989); conditions: SW-13 ACC cells viability, CellTiter-Glo, 48 h; activity (max response): active compounds read low; note: nearly all actives have a fitted effect of over 65% in size;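 for activity (max response): cells grown in serum-free medium with ITS supplement; % is set by controls: 0 for no effect and ±100 for the full control effect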
In short: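 Compound titrations (up to 46 uM final, in DMSO) were applied to SW-13 cells for 48 h at 37C/5% CO2. Reading used CellTiter-Glo after 20 min at room temperature; fitted curves yielded IC50 and efficacy.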

[8] = Cellular viability qHTS for adrenocortical cancer (ACC) cell line NCI-H295R (AID 1963990); note: nearly all actives have a fitted effect of over 60% in size
In short: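 Readout: CellTiter-Glo luminescence, 20 min RT. Exposure: 48 h, 37C/5% CO2. Cells: NCI-H295R, ITS-DMEM serum-free. Range: up to 46 uM. Analysis: 4PL fit, IC50 plus efficacy.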

[9] = Quantitative highthroughput screen to assess conditional lethalithy of NOMO1 cells grown in Human Plasma-Like Medium with dialyzed fetal bovine serum (HPLM+ds) (AID 1963878); note: nearly all actives have a fitted effect of over 35% in size
In short: as §1

[10] = Quantitative highthroughput screen to assess conditional lethalithy of P12 Ichikawa cells grown in RPMI1640 with untreated serum (RPMI+s) (AID 1963881); conditions: Potency: viability; note: nearly all actives have a fitted effect of over 35% in size;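 for Viability: series mostly up to about 46 µM; 100% = DMSO wells and 0% = empty wells without cells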
In short: as §1

[11] = Quantitative highthroughput screen to assess conditional lethalithy of SEM cells grown in RPMI1640 with unreated serum (RPMI+s) (AID 1963883); note: nearly all actives have a fitted effect of over 35% in size;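 for Viability: 100% = DMSO wells and 0% = empty wells without cells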
In short: as §1

[12] = Quantitative highthroughput screen to assess conditional lethalithy of P12 Ichikawa cells grown in RPMI1640 with dialyzed fetal bovine serum (RPMI+ds) (AID 1963880); conditions: Potency: P12-Ichikawa viability; note: nearly all actives have a fitted effect of over 35% in size;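 for Viability: 100% = DMSO wells and 0% = empty wells on each plate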
In short: as §1
Potency is the fitted concentration of half-maximal effect.

SMILES | Potency [1] | Potency [2] | Potency [3] | Potency [4] | Potency [5] | Potency [6] | Potency [7] | Potency [8] | Potency [9] | Potency [10] | Potency [11] | activity (max response) [7] | Potency [12]
CCn1c(-c2nonc2N)nc2c(C#CC(C)(C)O)ncc(OC[C@H]3CCCNC3)c21 | 16.6 µM (active) | 7.42 µM (active) | inactive | 0.0526 µM (active) | 18.7 µM (active) | 14.8 µM (active) | 28.2 µM (active) | 17.8 µM (active) |  |  |  |  | 
CN(C)C(=O)C(CCN1CCC(O)(c2ccc(Cl)cc2)CC1)(c1ccccc1)c1ccccc1 | 16.8 µM (active) and 14.8 µM (active) | 15 µM (active) and 10.5 µM (active) | 20.9 µM (active) |  |  |  | 5.17 µM (active) | 1.84 µM (active) and 28.2 µM (active) |  |  |  |  | 
C=CC(=O)N1CCc2ccc(-n3c(=O)ccc4cnc5ccc(-c6cnn(C)c6)cc5c43)cc21 | 0.632 µM (active) | 0.091 µM (active) | 4.69 µM (active) |  | 3.32 µM (active) | 3.32 µM (active) | 3.58 µM (active) | 0.506 µM (active) | 3.72 µM (active) | 7.43 µM (active) | 3.32 µM (active) |  | 
CCC(C(=O)O)C1CCC(C)C(C(C)C(O)C(C)C(=O)C(CC)C2OC3(C=CC(O)[C@@]4(CC[C@](C)(C5CC[C@@](O)(CC)C(C)O5)O4)O3)C(C)CC2C)O1 (stereo partly specified) | 0.332 µM (active) | 0.417 µM (active) | 1.18 µM (active) |  |  |  | 2.82 µM (active) | 0.708 µM (active) |  |  | 1.66 µM (active) |  | 
CC1(C)CCC(CN2CCN(c3ccc(C(=O)NS(=O)(=O)c4ccc(NCC5CCOCC5)c([N+](=O)[O-])c4)c(Oc4cnc5[nH]ccc5c4)c3)CC2)=C(c2ccc(Cl)cc2)C1 | 0.105 µM (active) | 10 nM (active) and 41.7 nM (active) | 0.105 µM (active) |  | 0.0332 µM (active) |  |  | inactive |  |  | 0.0526 µM (active) | -2.3% | 
COc1cc(CCc2cc(NC(=O)c3ccc(N4C[C@@H](C)N[C@@H](C)C4)cc3)n[nH]2)cc(OC)c1 | 1.18 µM (active) | 1.64 µM (active) | 18.7 µM (active) | 20.9 µM (active) | 5.26 µM (active) |  | 28.2 µM (active) | 17.8 µM (active) |  |  | 4.69 µM (active) |  | 
Cc1cc(CN2CCN(c3c(Br)cnc4nc(-c5ccc(N6CCN(C)CC6)cc5)[nH]c34)CC2)no1 | 0.0231 µM (active) | 29.1 nM (active) and 105 nM (active) | 1.05 µM (active) |  | 0.935 µM (active) | 0.743 µM (active) | 31.6 µM (active) |  | 16.6 µM (active) | 0.935 µM (active) | 0.743 µM (active) |  | 
COc1cc2c(N3CCN(C(=O)Nc4ccc(OC(C)C)cc4)CC3)ncnc2cc1OCCCN1CCCCC1 | 231 nM (active) and 235 nM (active) | 366 nM (active) and 662 nM (active) | 8.33 µM (active) |  |  | 0.132 µM (active) |  |  |  |  | 0.469 µM (active) |  | 8.33 µM (active)
Cn1c(Nc2ccc(C(F)(F)F)cc2)nc2cc(Oc3ccnc(-c4ncc(C(F)(F)F)[nH]4)c3)ccc21 | 2.91 µM (active) | 1.3 µM (active) | 23.5 µM (active) |  | 9.35 µM (active) |  |  | inactive |  | 14.8 µM (active) | 4.69 µM (active) | -8.43% | 
COc1cc(C)c(Sc2cnc(NC(=O)c3ccc(CNC(C)C(C)(C)C)cc3)s2)cc1C(=O)N1CCN(C(C)=O)CC1 (stereo unspecified) | 2.63 µM (active) | 3.32 µM (active) | 20.9 µM (active) |  | 4.18 µM (active) | 3.32 µM (active) |  | 8.91 µM (active) | 23.5 µM (active) |  | 4.18 µM (active) |  | 
CCCCc1oc2ccccc2c1C(=O)c1cc(I)c(OCCN(CC)CC)c(I)c1 | 18.8 µM (active) and 16.6 µM (active) | 23.7 µM (active) and 18.6 µM (active) | 20.9 µM (active) | inactive | inactive | inactive | 31.6 µM (active) | 22.4 µM (active) |  | inactive | inactive |  | inactive
Cc1cccc2c1CC[C@H](CN1CCC(c3c(Cl)cccc3Cl)CC1)C[C@@H]2O | 3.26 µM (active) | 2.59 µM (active) |  |  |  |  |  |  | 8.33 µM (active) |  |  |  | 
Cc1cnc(NC(=O)Nc2cc(Br)c(C)cc2OC[C@@H]2CNCCO2)cn1 | 1.32 µM (active) | 1.18 µM (active) | 1.66 µM (active) |  | 0.526 µM (active) |  |  | 2.51 µM (active) | 1.18 µM (active) |  | 0.935 µM (active) |  | 
